# Assay outcomes as filed in PubChem.
# A selection: hits, their analogues and other compounds. The true share with any hit is near 28%.
# CYP2C19 activ: increases human CYP2C19 enzyme activity; P33261; recombinant CYP2C19, luciferin-H EGE luminescence; stronger effect = higher value; 0 = fully inhibited enzyme, 1 = untreated enzyme; activation factor at 5 µM; 96,000 tested, under 10 active;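 active means activation factor of at least 2 at 5 µM in the primary screen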;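 further: 0 = wells with 2.5 mM tranylcypromine and 1 = vehicle-only wells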
# CYP2C9 act: increases human cytochrome P450 2C9 activity | 96,000 tested, 1.4% active | recombinant CYP2C9, luciferin-H conversion, luminescence; stronger effect = higher value; factor 1 = untreated enzyme, 0 = blocked | activation factor at 5 µM;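 active means activation factor of 2 or more for CYP2C9 at a 5 µM dose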;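 further: 0 = sulfaphenazole-blocked wells and 1 = vehicle-only wells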
# Target sequence (P11712 whole entry, looked up): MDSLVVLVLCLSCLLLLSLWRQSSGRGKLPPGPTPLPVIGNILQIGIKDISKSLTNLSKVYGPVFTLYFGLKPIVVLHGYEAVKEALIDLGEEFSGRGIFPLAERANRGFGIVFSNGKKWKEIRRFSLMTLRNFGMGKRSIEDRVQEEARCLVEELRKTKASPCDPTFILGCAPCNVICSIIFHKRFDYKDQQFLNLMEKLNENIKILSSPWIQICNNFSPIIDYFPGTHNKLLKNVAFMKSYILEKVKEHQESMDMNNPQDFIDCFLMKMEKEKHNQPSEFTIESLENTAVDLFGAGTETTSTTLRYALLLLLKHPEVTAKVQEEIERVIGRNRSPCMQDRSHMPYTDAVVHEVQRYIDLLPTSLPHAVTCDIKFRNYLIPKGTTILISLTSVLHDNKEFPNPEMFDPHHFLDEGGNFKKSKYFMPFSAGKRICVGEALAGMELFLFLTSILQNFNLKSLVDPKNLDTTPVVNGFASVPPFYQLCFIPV
# PLK1 PBD inh: blocks phosphopeptide binding to human Plk1 polo box domain; inhibition, %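 (tested at about 20 µM)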; Plk1 PBD phosphopeptide binding, fluorescence polarization; 97,000 tested, 0.13% active; in the data active means inhibition above about 34%, passing the limit was not always enough
# CYP2C19 inh: blocks human cytochrome P450 2C19; P33261; CYP2C19 Supersomes, luciferin-H EGE luminescence, 30 min; inhibition, % at 5 µM; 96,000 tested, 21% active; AID 778;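 active means CYP2C19 inhibition above a set limit at 5 µM in the primary screen, cut at about 50% in these data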;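 further: plate controls were negative control wells for no effect and 2.5 mM tranylcypromine positive control for full effect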
# PLK1 kinase inh: inhibitors of human PLK1 kinase; 97,000 tested, 0.53% active; AID 619; inhibition, % at 10 µM; recombinant PLK1 kinase, TR-FRET peptide phosphorylation; P53350;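 active means inhibition of 50% or more in the single-concentration screen; inactive means inhibition below 50%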;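 further: 0% = DMSO max control and 100% = H-89 dihydrochloride min control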
# CYP2C9 inh: blocks human cytochrome P450 2C9 | 96,000 tested, 20% active | P11712 | inhibition, % at 5 µM | CYP2C9 Supersomes, luciferin-H conversion, luminescence;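 active means blocking of liver enzyme CYP2C9 beyond about 50% at 5 µM, limit read from the data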
# The depositor's hits bear a star; x = not tested or not shown.
SMILES,CYP2C19 activ,CYP2C9 act,PLK1 PBD inh,CYP2C19 inh,PLK1 kinase inh,CYP2C9 inh
O=C(Nc1cc(C(F)(F)F)ccc1N1CCCC1)c1ccc2c(c1)OCO2,0.3,0.2,6.8,69.2*,-12.5,76.7*
Cc1cc(/C=N/NC(=O)c2cccc([N+](=O)[O-])c2)c(C)n1-c1ccc(Cl)cc1Cl,1.1,1,-7.3,-13.2,-12.7,-0.8
O=C(Cn1c(CN2CCCCC2)nc2ccccc2c1=O)Nc1ccccc1,0.1,0.6,x,88.2*,x,40.9
CC(C)OCC(O)CS(=O)Cc1ccccc1 (stereo not given),0.9,1.1,9.1,10.3,1.8,-12.5
NC(=O)c1sc2nc3c(c(-c4cccs4)c2c1N)CCCCC3,1.1,1.1,6.2,-13.4,-13.0,-7.9
CCn1c(SCC(=O)NCc2ccccc2)nnc1-c1c[nH]c2ccccc12,0.2,0.2,2.8,77.4*,-9.4,80.9*
Cc1ccc(C)c2[nH]c(=O)c(CCNS(=O)(=O)c3ccccc3)cc12,0.2,0.4,18.3,76.1*,5.6,61.3*
O=C(C1COc2ccccc2O1)N1CCc2ccccc21 (stereo not given),0.1,0.7,-18.4,91.5*,-21.8,34.0
Cc1ccc(C2CC(C(F)(F)F)n3ncc(C(=O)NCc4ccco4)c3N2)cc1 (stereo not given),0.7,0.7,7.5,25.8,4.4,25.4
CCOc1ccccc1COC(=O)c1cccc(-n2cnnn2)c1,0.5,1.8,-0.1,46.3,4.9,-76.0
Cc1sc2nc(CSc3nnc(Cc4cccs4)n3C3CCCCC3)[nH]c(=O)c2c1C,0.7,0.8,30.9,30.0,-0.8,24.2
Cc1ccc(C(C(=O)NC2CCCC2)N(Cc2ccco2)C(=O)CCC(=O)Nc2cc(C)on2)cc1 (stereo not given),x,x,-15.1,x,-4.8,x
CC(=O)Nc1ccc(S(=O)(=O)NCC2CCC(C(=O)N3CCCCCC3)CC2)cc1 (stereo not given),1.1,1,-11.3,-10.0,-5.7,-4.9
Cc1ccccc1NC(=O)c1cc(N)ccc1N1CCCCC1,0,0.1,5.1,97.6*,-10.4,86.3*
COc1ccc(/C=N/Nc2ccccc2)cc1Cn1nc(C)c([N+](=O)[O-])c1C,0.3,0.5,23.9,72.5*,3.1,50.2*
COC(=O)C(C)Oc1ccc(-c2nccc(-c3cccs3)n2)cc1 (stereo not given),0.7,0.4,-24.3,32.5,-9.7,64.8*
CCOc1ccc(Br)cc1S(=O)(=O)Nc1ccccc1N1CCOCC1,0.2,0.4,-16.7,77.5*,3.8,55.4*
O=C(NCc1cccc(Cl)c1)c1ccco1,0.4,0.9,-20.6,57.2*,-5.7,14.0
Cc1cccc(NCc2nc3ccccc3n2Cc2ccccc2)c1,0,0,9.6,95.8*,-9.4,96.0*
COc1ccc(-c2nnc(SC(C)C(=O)NCc3ccc4c(c3)OCO4)n2Cc2ccco2)cc1 (stereo not given),0.6,0.6,9.2,38.2,4.5,36.5
COc1ccc(NC(=O)CNS(=O)(=O)c2cccc3nonc23)c(OC)c1,0.3,0.3,x,71.8*,x,74.2*
O=C(NCc1ccc2c(c1)OCO2)c1cccc(F)c1,0,0.3,15.9,99.4*,-15.2,66.3*
O=C1c2ccccc2C(Nc2cccnc2)N1Cc1ccccc1 (stereo not given),0.5,0.7,-16.2,47.1,-13.7,25.2
O=C(c1ccc(Cn2cc(Br)cn2)o1)n1cccn1,0.5,0.8,1.5,54.7*,-3.3,21.2
OC1CCCN(Cc2ccccc2)C1 (stereo not given),1.1,1.1,14.2,-9.5,-12.0,-9.1
SMILES,CYP2C19 activ,CYP2C9 act,PLK1 PBD inh,CYP2C19 inh,PLK1 kinase inh,CYP2C9 inh
CCOc1ccc(C(=O)NCCn2cc(SCC(=O)Nc3cc(C)on3)c3ccccc32)cc1,0.7,0.4,-20.4,27.5,-0.6,56.9*
Cc1cccc(N2CCN(C(=O)c3ccc(N4CCCC4=O)cc3)CC2C)c1 (stereo not given),0.4,0.7,-4.5,55.5*,-6.0,29.4
C1=C(c2ccc(-c3ccccc3)cc2)Nc2ncnn2C1c1ccco1 (stereo not given),1,1,-41.8,-1.5,2.4,4.4
CCOC(=O)N1CCN(C(=O)C(=O)Nc2ccc3nc4n(c(=O)c3c2)CCCCC4)CC1,0.7,0.5,-8.7,27.5,-6.5,52.3*
O=C(COc1ccc2ccccc2c1CN1CCOCC1)N1CCc2ccccc21,0.7,0.8,3.0,26.1,-9.9,24.0
CCCOC(=O)c1c(N)sc2c1CCC2,0.6,0.5,-4.0,42.7,-3.1,50.0*
O=C(Nc1cccnc1)c1ccc2c(c1)C(=O)N(Cc1cccnc1)C2=O,1.1,0.7,-32.7,-13.3,-10.8,27.0
O=C(CNC(=O)C1CCCCC1)Nc1ccc(Cl)cc1,0.6,0.7,-10.9,43.3,-12.8,25.1
Cc1nc2ccc(S(=O)(=O)NC(C(=O)N3CCC(C)CC3)C(C)C)cc2s1 (stereo not given),0.9,0.7,-11.9,13.0,-8.3,28.6
COc1cccc2c(=O)c(SC(F)(F)C(F)C(F)(F)F)c(C)[nH]c12 (stereo not given),0.6,0.7,-2.5,43.7,5.5,33.9
CC(OC(=O)c1cccc(NS(C)(=O)=O)c1)C(=O)Nc1ccc(N2CCOCC2)cc1 (stereo not given),1,1.1,1.6,-3.0,-11.6,-10.6
COC(=O)c1ccc(-n2nnnc2SCc2ccccc2OC)cc1,0.9,0.6,-18.9,6.1,-12.1,42.1
O=c1cc(CN2CCN(S(=O)(=O)c3ccc4c(c3)OCCO4)CC2)c2ccc(O)cc2o1,1.1,0.3,9.0,-9.6,-15.8,66.0*
COc1ccc(S(=O)(=O)n2ccnc2)c2cccnc12,0.4,0.5,23.5,55.5*,-17.1,53.3*
CCc1ccc(NC(=O)CSc2nnc(SCC(=O)Nc3ccc(CC)cc3)n2N)cc1,1.1,0.4,1.7,-6.8,-0.4,61.9*
N#CC1(c2ccccc2)CCCN1C(=O)c1ccccc1Br (stereo not given),0.9,1,-16.7,11.4,8.9,0.5
Fc1ccc(N2CCN(C(c3cccs3)c3nnnn3CCc3ccccc3)CC2)cc1 (stereo not given),x,x,4.6,x,-7.0,x
Cc1cccc(-c2csc(NC(=O)c3cnccn3)c2C(=O)OC(C)C)c1,0.7,0.5,-9.0,29.6,-11.2,50.5*
Cc1ccc(S(=O)(=O)N(CCCO)Cc2cc3c(C)ccc(C)c3[nH]c2=O)cc1,0.9,0.4,-17.4,8.9,-9.9,56.2*
CCOC(=O)N1CCN(CC(O)c2ccc3c(c2)CCN3)CC1 (stereo not given),0.9,1,15.3,5.3,5.0,0.6
Cc1ccc(Cl)cc1NC1=NC(=S)N(C(C)C)C12CCCCC2,x,x,-5.6,x,-9.0,x
CNc1nc(C)nc(-c2ccccc2O)n1,0.8,2.1*,0.8,15.6,3.4,-112.5
